Several values for one entry are separate records, joined by “and”; a condition that tells them apart may be missing. Equal entries are not always repeated. Results filed as inconclusive are left out. A structure can be active in one record and inactive in another. Activity calls are given as the source filed them. Unless noted, calls follow the shape of the dose curve; as a rule, active = well fitted curve in the direction sought with a large enough effect; inconclusive = small, poorly fitted or top-dose-only effect, or another doubt; inactive = no such curve, though single readings can be large; an effect the other way counts as inactive or inconclusive.
Experiments:
[1] = Primary qHTS for small molecule stabilizers of the endoplasmic reticulum resident proteome: Secreted ER Calcium Modulated Protein (SERCaMP) assay (AID 1508630); also: % is scaled to controls: 0 for no effect and ±100 for the full control effect
Summary of the method: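 GLuc-SERCaMP-expressing SH-SY5Y cells, pretreated 16 h with compound, are challenged with thapsigargin to empty ER calcium stores; after 4 h, coelenterazine is added directly to the medium and luminescence is imaged.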

[2] = biological target: Cytochrome P450 2D6 (Homo sapiens) (UniProt P10635); test: Cytochrome P450 family 2 subfamily D member 6 (CYP2D6) small molecule antagonists: luciferase biochemical (cell-free) qHTS assay (AID 1645840; active = well fitted curve in the direction sought with a large enough effect in the repeat runs; an effect the other way counts as inactive or inconclusive; also: nearly all actives have a fitted effect of over 55% in size; also: potency is read from the fitted curve at half-maximal effect; as to activity change, negative = inhibition: % is scaled to controls: 0 for no effect and ±100 for the full control effect)
Summary of the method: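 P450-Glo luminescent screen: recombinant CYP2D6 enzyme–proluciferin substrate mix preincubated with compound 10 min at room temperature, then NADPH regeneration added for 1 h at room temperature. Detection reagent added for 20 min; luciferin light read as relative luminescence units.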

[3] = biological target: Cytochrome P450 2C9 (Homo sapiens) (UniProt P11712); test: Cytochrome P450 family 2 subfamily C member 9 (CYP2C9) small molecule antagonists: luciferase biochemical (cell-free) qHTS assay (AID 1645842; active = well fitted curve in the direction sought with a large enough effect in the repeat runs; an effect the other way counts as inactive or inconclusive; also: nearly all actives have a fitted effect of over 55% in size; also: potency is read from the fitted curve at half-maximal effect; as to activity change, negative = inhibition: % is scaled to controls: 0 for no effect and ±100 for the full control effect)
Summary of the method: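 Luminescence, after 20 min with luciferin detection reagent, reflected CYP2C9 turnover during a 1 h NADPH-driven reaction at 37C. Enzyme-substrate mix contained 0.4% bovine serum albumin and was preincubated with compound 10 min at room temperature.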

[4] = Primary qHTS for inhibitors of nuclear receptor binding SET domain protein 2 (NSD2) in an isogenic RCH-ACV NSD2 p.E1099K mutant (9B) (AID 1645876); also: nearly all actives have a fitted effect of over 70% in size; also: potency is read from the fitted curve at half-maximal effect
[5] = Primary qHTS for inhibitors of nuclear receptor binding SET domain protein 2 (NSD2) in an RCH-ACV wild type WT cells (2C) (AID 1645877); also: nearly all actives have a fitted effect of over 70% in size; also: potency is read from the fitted curve at half-maximal effect
[6] = biological target: N-terminal Xaa-Pro-Lys N-methyltransferase 1 (Homo sapiens) (UniProt Q9BV86); test: Confirmatory qHTS for Inhibitors of N-terminal methyltransferase 1 (NTMT1): MTaseGlo Assay (AID 1645874); also: nearly all actives have a fitted effect of over 65% in size; also: potency is read from the fitted curve at half-maximal effect;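 as to activity change, negative = inhibition: luminescence from SAH made as NTMT1 methylates SPKRIA peptide using SAM; 0% = DMSO control and -100% = no-enzyme control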
Summary of the method: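 Compounds are incubated with 125 nM NTMT1 and 100 uM SAM for 15 min before the SPKRIA peptide (1 uM) starts a 30 min room-temperature methylation. SAH is measured by coupled luciferase luminescence and curves fitted to a Hill equation.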

[7] = biological target: Catechol O-methyltransferase (Homo sapiens) (UniProt P21964); test: Confirmatory Screen for Target Class Profiling of Small Molecule Inhibitors of Methyltransferases (AID 1745852; calls by dose curve; also: potency is read from the fitted curve at half-maximal effect); conditions: MTase-Glo luminescence, SAH detection, recombinant enzyme; measured here: COMT max response; stronger effect = lower value
[8] = biological target: Guanidinoacetate N-methyltransferase (Homo sapiens) (UniProt Q14353); test: as above; conditions: MTase-Glo luminescence, SAH detection, recombinant enzyme; activity change, negative = inhibition: at 57.3 µM (top of the series) unless noted
Papain (Carica papaya) = Papain (Carica papaya) (UniProt P00784); test: Primary qHTS assay for inhibitors of the protease papain (AID 1645873);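 also: papain turnover of Z-FR-AMC read as the AMC fluorescence gain over 10 min; % is scaled to controls: 0 for no effect and ±100 for the full control effect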
Chain of Papain (Carica papaya) (P00784 whole entry, looked up): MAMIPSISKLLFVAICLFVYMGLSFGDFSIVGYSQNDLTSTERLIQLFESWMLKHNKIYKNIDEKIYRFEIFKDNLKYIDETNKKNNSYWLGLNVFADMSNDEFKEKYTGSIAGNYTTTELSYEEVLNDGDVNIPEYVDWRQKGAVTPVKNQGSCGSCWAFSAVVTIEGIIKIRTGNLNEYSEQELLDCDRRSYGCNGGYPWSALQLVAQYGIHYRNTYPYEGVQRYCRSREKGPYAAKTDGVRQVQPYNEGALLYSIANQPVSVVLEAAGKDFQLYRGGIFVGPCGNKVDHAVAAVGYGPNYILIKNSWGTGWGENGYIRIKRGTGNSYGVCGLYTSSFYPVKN

Chain of Cytochrome P450 2D6 (Homo sapiens) (P10635 whole entry, looked up): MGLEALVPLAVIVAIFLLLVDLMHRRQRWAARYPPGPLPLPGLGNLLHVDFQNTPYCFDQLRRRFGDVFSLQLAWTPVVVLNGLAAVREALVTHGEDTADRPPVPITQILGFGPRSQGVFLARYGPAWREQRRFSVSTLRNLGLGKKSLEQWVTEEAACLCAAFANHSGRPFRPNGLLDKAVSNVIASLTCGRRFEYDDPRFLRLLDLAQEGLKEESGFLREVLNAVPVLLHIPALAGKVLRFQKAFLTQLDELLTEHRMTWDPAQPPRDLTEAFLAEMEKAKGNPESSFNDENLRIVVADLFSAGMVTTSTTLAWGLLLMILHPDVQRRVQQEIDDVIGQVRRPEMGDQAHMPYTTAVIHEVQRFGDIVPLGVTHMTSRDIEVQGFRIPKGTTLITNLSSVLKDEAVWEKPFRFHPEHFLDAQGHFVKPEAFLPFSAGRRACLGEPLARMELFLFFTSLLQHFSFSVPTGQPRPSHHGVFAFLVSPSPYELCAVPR
Chain of Cytochrome P450 2C9 (Homo sapiens) (P11712 whole entry, looked up): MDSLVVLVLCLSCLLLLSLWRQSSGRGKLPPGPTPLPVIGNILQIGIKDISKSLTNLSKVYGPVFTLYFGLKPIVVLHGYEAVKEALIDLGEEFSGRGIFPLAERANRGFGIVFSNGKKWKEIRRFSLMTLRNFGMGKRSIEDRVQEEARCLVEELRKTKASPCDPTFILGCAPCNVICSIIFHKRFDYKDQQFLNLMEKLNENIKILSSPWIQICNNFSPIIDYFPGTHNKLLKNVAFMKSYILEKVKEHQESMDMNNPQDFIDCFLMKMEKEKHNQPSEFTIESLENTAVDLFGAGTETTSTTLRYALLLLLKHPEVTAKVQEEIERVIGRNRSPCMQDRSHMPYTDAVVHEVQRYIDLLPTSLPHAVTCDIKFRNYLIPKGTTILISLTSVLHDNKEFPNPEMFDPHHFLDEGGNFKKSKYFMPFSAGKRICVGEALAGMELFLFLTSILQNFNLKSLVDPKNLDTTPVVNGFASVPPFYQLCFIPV
Chain of N-terminal Xaa-Pro-Lys N-methyltransferase 1 (Homo sapiens) (Q9BV86 whole entry, looked up): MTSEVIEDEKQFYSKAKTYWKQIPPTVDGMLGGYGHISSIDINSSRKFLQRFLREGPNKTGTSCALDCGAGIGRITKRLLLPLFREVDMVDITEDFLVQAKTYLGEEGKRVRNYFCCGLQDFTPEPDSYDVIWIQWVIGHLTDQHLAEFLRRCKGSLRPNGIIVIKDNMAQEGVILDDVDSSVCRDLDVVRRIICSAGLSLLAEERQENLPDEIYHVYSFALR
Chain of Catechol O-methyltransferase (Homo sapiens) (P21964 whole entry, looked up): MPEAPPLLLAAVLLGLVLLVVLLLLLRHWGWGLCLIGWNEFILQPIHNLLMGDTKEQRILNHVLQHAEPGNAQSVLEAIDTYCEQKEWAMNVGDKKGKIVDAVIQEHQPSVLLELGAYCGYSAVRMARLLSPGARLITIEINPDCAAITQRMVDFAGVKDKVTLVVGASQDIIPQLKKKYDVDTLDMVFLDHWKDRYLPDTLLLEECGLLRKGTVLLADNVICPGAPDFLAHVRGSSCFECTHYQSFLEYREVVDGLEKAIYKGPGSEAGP

SMILES	Potency [1]	Potency [2]	Potency [3]	Potency [4]	Potency [5]	Potency [6]	activity [7]	Potency [8]	activity change, negative = inhibition [8]	outcome (Papain (Carica papaya))
C=CC(=O)Nc1cccc(Oc2nc(Nc3ccc(N4CCN(C)CC4)cc3OC)ncc2Cl)c1	inactive	23.9 µM (active)	13.5 µM (active)	5.15 µM (active) and 8.33 µM (active)	5.15 µM (active) and 8.33 µM (active)	–	–	–	–	–
Cc1cnc(-c2cnc(NCCNc3ccc(C#N)cn3)nc2-c2ccc(Cl)cc2Cl)[nH]1	inactive	1.51 µM (active)	1.51 µM (active)	4.59 µM (active) and 3.72 µM (active)	3.25 µM (active) and 3.72 µM (active)	–	–	–	–	–
CNC(=O)c1nn(C)c2c1C(C)(C)Cc1cnc(Nc3ccc(N4CCN(C)CC4)cc3)nc1-2	inactive	inactive	21.3 µM (active)	515 nM (active) and 662 nM (active)	409 nM (active) and 417 nM (active)	–	–	–	–	–
O=C(O)c1ccc2c(c1)nc(Nc1cccc(Cl)c1)c1ccncc12	inactive	inactive	12 µM (active)	4.59 µM (active) and 2.95 µM (active)	3.65 µM (active)	28.2 µM (active)	-68.6%	27.1 µM (active)	–	–
CC(C)c1cc(C(=O)N2Cc3ccc(CN4CCN(C)CC4)cc3C2)c(O)cc1O	inactive	inactive	12 µM (active)	115 nM (active) and 148 nM (active)	129 nM (active) and 166 nM (active)	–	–	–	–	–
COc1c(N2C[C@@H]3CCCN[C@H]3C2)c(F)cc2c(=O)c(C(=O)O)cn(C3CC3)c12	inactive	inactive	inactive	inactive	–	–	–	–	–	–
CC(C)(C)c1cnc(CSc2cnc(NC(=O)C3CCNCC3)s2)o1	inactive	25.1 µM (active)	17.8 µM (active)	209 nM (active)	0.148 µM (active)	–	–	–	–	–
Cc1ccc2nc(NC(=O)CSc3nc4c(c(=O)n3-c3ccccc3)SCC4)sc2c1	inactive	inactive	inactive	inactive	inactive	–	–	–	–	–
Cn1cc(-c2[nH]c3cc(NC(=O)[C@H](N)C4CCCCC4)cc4c3c2C=NNC4=O)cn1	inactive	inactive	9.52 µM (active)	578 nM (active) and 833 nM (active)	728 nM (active) and 742 nM (active)	–	–	–	–	–
CCCn1c(=O)c2[nH]c(-c3cnn(Cc4cccc(C(F)(F)F)c4)c3)nc2n(CC)c1=O	inactive	inactive	inactive	inactive	inactive	–	–	–	–	–
CNC(=O)c1ccc(N2C(=S)N(c3cnc(C#N)c(C(F)(F)F)c3)C(=O)C23CCC3)cc1F	inactive	inactive	6.74 µM (active)	inactive	inactive	–	–	–	–	–
COc1cccc2c(NCc3ccccc3)nc(-n3c(N)nc4ccccc43)nc12	inactive	1.9 µM (active)	6.74 µM (active)	8330 nM (active)	8.33 µM (active)	–	–	–	–	–
C=CC(=O)Nc1cccc(Oc2nc(Nc3ccc(N4CCN(C)CC4)cc3)ncc2Cl)c1	inactive	19 µM (active)	2.39 µM (active)	728 nM (active) and 2.09 µM (active)	649 nM (active) and 1.32 µM (active)	–	-18%	27.1 µM (active)	–	–
Cn1c(CNc2ccc(C(=N)N)cc2)nc2cc(C(=O)N(CCC(=O)O)c3ccccn3)ccc21	inactive	–	10.7 µM (active)	inactive	inactive	–	-2.15%	–	1.99%	–
Nc1nc(NCCNc2ncc(-n3ccnc3)c(-c3ccc(Cl)cc3Cl)n2)ccc1[N+](=O)[O-]	inactive	1.69 µM (active)	0.134 µM (active)	5.15 µM (active) and inactive	4.59 µM (active) and inactive	–	-0.828%	–	0%	–
CCCCCCCCCC(=O)N[C@@H](Cc1c[nH]c2ccccc12)C(=O)N[C@H](CC(N)=O)C(=O)N[C@@H](CC(=O)O)C(=O)N[C@@H]1C(=O)NCC(=O)N[C@@H](CCCN)C(=O)N[C@@H](CC(=O)O)C(=O)N[C@H](C)C(=O)N[C@@H](CC(=O)O)C(=O)NCC(=O)N[C@H](CO)C(=O)N[C@@H]([C@@H](C)CC(=O)O)C(=O)N[C@@H](CC(=O)c2ccccc2N)C(=O)O[C@@H]1C	inactive	–	–	inactive	–	–	–	–	–	–
COc1cc2c(NC3CCN(C(C)C)CC3)nc(C3CCCCC3)nc2cc1OCCCN1CCCC1	inactive	–	–	9.16 µM (active) and 8.33 µM (active)	–	inactive	-9%	–	-6.26%	–
O=C(NCCCNc1nc(Nc2cccc(NC(=O)N3CCCC3)c2)ncc1I)c1cccs1	inactive	–	–	5.8 µM (active) and 1.48 µM (active)	–	6.76 µM (active)	–	–	–	–
O=c1c2ccccc2nc2n1CCc1c-2[nH]c2ccccc12	inactive	–	–	inactive	inactive	–	–	–	–	inactive
Nc1ccccc1NC(=O)c1ccc(CNc2nccc(-c3cccnc3)n2)cc1	inactive	4.77 µM (active)	5.35 µM (active)	258 nM (active) and 590 nM (active)	205 nM (active) and 590 nM (active)	–	-14%	–	-1.06%	–
